What all share (test): DAPPL (digital affinity profiling via proximity ligation, sequencing); 10 mM Tris-HCl pH 7.5, 50 mM NaCl, 1 mM DTT, 4% glycerol, room temperature, 30 min; GST-TFs on glutathione beads, 16-mer random dsDNA library, 0.1% formaldehyde crosslink after washing; high values mean tight binding
One assay deals with T1, FEV (Homo sapiens, UniProt Q99581 1-238).
T1 sequence: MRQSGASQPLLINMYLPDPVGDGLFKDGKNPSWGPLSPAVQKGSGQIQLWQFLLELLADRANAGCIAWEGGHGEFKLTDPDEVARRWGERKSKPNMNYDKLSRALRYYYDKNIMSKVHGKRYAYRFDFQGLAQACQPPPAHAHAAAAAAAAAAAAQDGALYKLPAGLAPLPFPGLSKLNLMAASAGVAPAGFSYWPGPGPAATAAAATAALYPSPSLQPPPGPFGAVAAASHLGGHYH
The note with it: protein: recombinant; tags: N-terminal GST; dsDNA, one strand shown. An outline of the steps: (§1)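 Human transcription factors carrying a GST fusion were produced in yeast, bound to glutathione beads, tagged with DNA barcodes and pooled together with a tag-only sample. Each pool was held with 200 nmole of a random double-stranded 16-mer DNA library in Tris/NaCl/DTT/glycerol buffer for 30 min at room temperature, then washed, crosslinked in 0.1% formaldehyde, proximity-ligated with BsaI/T4 ligase (1 h, 37 °C), PCR-amplified and sequenced on an Illumina NextSeq500. Binding signal is the read frequency of each hexamer for a given factor divided by its frequency in the tag-only sample.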

Another assay addresses ETV5 (Homo sapiens, UniProt P41161 1-510). The following applies: protein: recombinant; tags: N-terminal GST; dsDNA, one strand shown. An outline of the steps:
as §1

A further assay has as its target HSF1 (Homo sapiens, UniProt Q00613 1-529). The note with it: protein: recombinant; tags: N-terminal GST; chain copies: 3; dsDNA, one strand shown. Summed up:
as §1

The next assay concerns the target T2, SPIC (Homo sapiens, UniProt Q8N5J4 1-248).
T2 sequence: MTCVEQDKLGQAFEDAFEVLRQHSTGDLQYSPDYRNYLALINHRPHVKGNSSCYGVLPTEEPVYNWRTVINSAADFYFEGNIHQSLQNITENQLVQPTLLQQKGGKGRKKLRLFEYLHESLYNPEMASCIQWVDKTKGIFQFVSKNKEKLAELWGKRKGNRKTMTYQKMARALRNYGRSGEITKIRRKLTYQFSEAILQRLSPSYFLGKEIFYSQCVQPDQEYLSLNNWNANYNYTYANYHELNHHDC
The following applies: protein: recombinant; tags: N-terminal GST; dsDNA, one strand shown. An outline of the steps:
as §1

Another assay concerns the target ELF4 (Homo sapiens, UniProt Q99607 1-663). The following applies: protein: recombinant; tags: N-terminal GST; dsDNA, one strand shown. Summed up:
as §1

A further assay has as its target T3, ELK4 (Homo sapiens, UniProt P28324-2 1-405).
T3 sequence: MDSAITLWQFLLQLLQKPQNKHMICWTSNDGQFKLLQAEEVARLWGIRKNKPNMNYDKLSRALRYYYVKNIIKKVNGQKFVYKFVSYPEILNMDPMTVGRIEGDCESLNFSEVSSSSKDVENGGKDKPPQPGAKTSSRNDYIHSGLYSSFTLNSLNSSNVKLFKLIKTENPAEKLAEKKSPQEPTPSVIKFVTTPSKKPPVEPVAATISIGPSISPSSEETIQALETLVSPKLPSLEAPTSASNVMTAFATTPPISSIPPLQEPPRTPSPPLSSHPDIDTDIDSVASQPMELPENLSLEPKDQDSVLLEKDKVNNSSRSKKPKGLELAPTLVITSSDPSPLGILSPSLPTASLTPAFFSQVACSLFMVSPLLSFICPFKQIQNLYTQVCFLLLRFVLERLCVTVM
The note with it: protein: recombinant; tags: N-terminal GST; dsDNA, one strand shown. Summed up: as §1

Another assay concerns the target T4, ETV2 (Homo sapiens, UniProt O00321 1-342).
T4 sequence: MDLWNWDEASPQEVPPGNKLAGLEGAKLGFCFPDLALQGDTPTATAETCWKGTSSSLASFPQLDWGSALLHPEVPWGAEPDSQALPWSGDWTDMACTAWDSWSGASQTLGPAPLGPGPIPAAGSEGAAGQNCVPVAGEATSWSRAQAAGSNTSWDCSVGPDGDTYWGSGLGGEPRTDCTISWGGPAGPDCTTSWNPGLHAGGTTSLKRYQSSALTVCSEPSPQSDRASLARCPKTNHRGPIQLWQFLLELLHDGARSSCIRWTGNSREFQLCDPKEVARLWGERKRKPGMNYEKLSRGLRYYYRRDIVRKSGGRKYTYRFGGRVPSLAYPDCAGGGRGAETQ
The following applies: protein: recombinant; tags: N-terminal GST; dsDNA, one strand shown. Summed up: as §1

The next assay deals with T5, ELF3 (Homo sapiens, UniProt P78545 1-371).
T5 sequence: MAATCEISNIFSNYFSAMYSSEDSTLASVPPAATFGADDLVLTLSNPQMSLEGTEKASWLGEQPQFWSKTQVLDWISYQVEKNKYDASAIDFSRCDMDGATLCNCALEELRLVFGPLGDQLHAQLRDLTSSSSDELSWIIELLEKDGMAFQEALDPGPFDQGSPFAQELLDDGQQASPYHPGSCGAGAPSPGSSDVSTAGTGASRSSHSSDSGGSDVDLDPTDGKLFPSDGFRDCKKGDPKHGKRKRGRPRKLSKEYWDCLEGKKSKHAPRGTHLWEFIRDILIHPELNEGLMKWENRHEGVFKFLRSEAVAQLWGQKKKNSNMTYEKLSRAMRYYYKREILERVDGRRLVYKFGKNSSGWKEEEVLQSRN
The note with it: protein: recombinant; tags: N-terminal GST; dsDNA, one strand shown. Summed up: as §1

The target of a further assay is CRX (Homo sapiens, UniProt O43186 1-299). The note with it: protein: recombinant; tags: N-terminal GST; dsDNA, one strand shown. Summed up:
as §1

In the next assay the target is ETV1 (Homo sapiens, UniProt P50549 1-477). The note with it: protein: recombinant; tags: N-terminal GST; dsDNA, one strand shown. Summed up:
as §1

In another assay the target is T6, ERF (Homo sapiens, UniProt P50548 1-548).
T6 sequence: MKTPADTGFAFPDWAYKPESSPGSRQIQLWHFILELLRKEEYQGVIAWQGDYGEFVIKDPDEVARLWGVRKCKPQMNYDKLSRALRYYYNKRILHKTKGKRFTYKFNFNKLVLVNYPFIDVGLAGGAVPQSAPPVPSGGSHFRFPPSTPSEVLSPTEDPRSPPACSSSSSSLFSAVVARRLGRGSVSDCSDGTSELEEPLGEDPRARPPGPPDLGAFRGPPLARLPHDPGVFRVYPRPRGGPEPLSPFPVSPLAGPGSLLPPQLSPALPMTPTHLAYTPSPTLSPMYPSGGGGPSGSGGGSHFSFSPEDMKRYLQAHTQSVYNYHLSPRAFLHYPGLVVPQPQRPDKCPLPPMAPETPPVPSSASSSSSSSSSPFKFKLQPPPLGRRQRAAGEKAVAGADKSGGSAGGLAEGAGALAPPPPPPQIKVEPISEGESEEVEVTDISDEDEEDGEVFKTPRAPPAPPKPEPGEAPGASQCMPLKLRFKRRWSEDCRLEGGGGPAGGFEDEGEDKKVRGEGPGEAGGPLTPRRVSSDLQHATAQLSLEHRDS
The following applies: protein: recombinant; tags: N-terminal GST; dsDNA, one strand shown. Summed up:
as §1

The target of the next assay is T7, ETV3L (Homo sapiens, UniProt Q6ZN32 1-361).
T7 sequence: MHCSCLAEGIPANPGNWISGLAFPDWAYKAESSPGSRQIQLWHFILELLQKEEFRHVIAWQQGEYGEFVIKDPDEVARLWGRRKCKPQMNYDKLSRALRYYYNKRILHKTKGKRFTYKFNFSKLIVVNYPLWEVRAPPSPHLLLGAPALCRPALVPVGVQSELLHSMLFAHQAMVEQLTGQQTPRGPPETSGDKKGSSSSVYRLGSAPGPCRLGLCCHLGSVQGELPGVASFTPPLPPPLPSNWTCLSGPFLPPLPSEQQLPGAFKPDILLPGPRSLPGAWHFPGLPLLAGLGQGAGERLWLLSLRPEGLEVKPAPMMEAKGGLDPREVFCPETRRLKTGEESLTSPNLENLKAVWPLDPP
The following applies: protein: recombinant; tags: N-terminal GST; dsDNA, one strand shown. An outline of the steps:
as §1

A further assay addresses T8, ETS2 (Homo sapiens, UniProt P15036 1-469).
T8 sequence: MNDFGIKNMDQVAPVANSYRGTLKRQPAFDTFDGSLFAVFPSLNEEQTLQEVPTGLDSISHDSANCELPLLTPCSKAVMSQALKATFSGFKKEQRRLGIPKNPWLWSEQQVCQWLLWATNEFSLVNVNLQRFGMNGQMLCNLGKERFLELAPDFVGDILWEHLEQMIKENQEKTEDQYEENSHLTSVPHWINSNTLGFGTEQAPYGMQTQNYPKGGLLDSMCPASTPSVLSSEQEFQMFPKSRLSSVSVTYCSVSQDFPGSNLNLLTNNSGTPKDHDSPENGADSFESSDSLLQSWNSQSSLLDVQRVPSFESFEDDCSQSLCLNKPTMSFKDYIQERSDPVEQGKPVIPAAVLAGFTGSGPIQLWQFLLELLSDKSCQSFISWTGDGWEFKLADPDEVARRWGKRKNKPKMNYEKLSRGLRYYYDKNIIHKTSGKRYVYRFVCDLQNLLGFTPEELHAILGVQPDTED
The note with it: protein: recombinant; tags: N-terminal GST; dsDNA, one strand shown. An outline of the steps:
as §1

The next assay deals with T9, SPDEF (Homo sapiens, UniProt O95238 1-335).
T9 sequence: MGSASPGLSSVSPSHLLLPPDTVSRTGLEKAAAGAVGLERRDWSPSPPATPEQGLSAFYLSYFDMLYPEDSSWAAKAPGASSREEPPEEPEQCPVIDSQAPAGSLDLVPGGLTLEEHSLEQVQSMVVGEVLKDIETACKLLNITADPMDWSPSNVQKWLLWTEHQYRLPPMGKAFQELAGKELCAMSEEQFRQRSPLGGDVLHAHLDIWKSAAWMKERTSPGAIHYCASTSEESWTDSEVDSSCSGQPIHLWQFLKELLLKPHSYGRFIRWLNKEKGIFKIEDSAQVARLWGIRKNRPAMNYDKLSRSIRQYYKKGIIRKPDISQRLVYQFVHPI
The note with it: protein: recombinant; tags: N-terminal GST; dsDNA, one strand shown. An outline of the steps:
as §1

Another assay has as its target T10, ETV7 (Homo sapiens, UniProt Q9Y603 1-341).
T10 sequence: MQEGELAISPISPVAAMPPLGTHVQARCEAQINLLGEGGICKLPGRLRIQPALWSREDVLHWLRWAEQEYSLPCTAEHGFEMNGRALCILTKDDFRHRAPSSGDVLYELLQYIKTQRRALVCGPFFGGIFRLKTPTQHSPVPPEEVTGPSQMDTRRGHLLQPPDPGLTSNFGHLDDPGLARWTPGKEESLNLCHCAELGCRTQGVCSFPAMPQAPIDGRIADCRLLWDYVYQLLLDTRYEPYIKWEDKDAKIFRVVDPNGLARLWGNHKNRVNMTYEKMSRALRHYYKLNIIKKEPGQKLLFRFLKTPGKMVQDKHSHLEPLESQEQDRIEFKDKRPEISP
The note with it: protein: recombinant; tags: N-terminal GST; dsDNA, one strand shown. Summed up: as §1

A further assay deals with T11, ELF5 (Homo sapiens, UniProt Q9UKW6-2 1-255).
T11 sequence: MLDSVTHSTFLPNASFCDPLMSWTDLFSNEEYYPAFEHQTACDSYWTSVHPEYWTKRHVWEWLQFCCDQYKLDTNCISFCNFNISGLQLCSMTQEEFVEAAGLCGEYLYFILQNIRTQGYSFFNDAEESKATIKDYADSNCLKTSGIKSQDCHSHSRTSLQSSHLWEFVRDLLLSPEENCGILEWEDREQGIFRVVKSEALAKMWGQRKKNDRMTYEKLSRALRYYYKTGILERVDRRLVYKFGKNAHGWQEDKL
The following applies: protein: recombinant; tags: N-terminal GST; dsDNA, one strand shown. An outline of the steps: as §1

For another assay, the target named is T12, ETV3 (Homo sapiens, UniProt P41162-2 1-143).
T12 sequence: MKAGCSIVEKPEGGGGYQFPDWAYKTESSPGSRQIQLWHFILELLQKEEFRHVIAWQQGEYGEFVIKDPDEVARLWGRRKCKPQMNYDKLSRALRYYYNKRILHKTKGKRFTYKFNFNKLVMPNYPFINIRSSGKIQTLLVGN
The note with it: protein: recombinant; tags: N-terminal GST; dsDNA, one strand shown. An outline of the steps: as §1

A further assay deals with ETV6 (Homo sapiens, UniProt P41212 1-452). The note with it: protein: recombinant; tags: N-terminal GST; dsDNA, one strand shown. Summed up: as §1
Sequence of ETV6 (P41212 whole entry): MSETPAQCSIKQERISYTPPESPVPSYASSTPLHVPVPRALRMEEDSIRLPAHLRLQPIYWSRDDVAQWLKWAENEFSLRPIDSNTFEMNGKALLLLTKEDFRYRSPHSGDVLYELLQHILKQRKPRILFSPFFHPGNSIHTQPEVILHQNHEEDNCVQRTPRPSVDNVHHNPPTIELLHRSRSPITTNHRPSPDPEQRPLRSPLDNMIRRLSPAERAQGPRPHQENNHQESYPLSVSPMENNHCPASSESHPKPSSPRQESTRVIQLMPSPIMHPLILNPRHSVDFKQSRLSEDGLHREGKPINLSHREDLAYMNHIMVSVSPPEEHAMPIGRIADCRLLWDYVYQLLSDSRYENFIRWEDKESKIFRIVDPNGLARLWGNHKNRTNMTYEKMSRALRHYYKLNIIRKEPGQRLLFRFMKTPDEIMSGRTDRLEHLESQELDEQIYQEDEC

Sequence of CRX (O43186 whole entry): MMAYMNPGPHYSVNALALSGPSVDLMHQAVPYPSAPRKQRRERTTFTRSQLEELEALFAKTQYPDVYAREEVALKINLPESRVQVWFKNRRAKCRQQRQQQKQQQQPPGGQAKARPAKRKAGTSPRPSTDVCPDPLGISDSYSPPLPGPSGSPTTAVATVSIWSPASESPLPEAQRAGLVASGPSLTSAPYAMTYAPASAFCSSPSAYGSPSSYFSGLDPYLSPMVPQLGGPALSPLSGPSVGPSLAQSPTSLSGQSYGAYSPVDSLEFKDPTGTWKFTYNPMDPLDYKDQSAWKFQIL
Sequence of ELF4 (Q99607 whole entry): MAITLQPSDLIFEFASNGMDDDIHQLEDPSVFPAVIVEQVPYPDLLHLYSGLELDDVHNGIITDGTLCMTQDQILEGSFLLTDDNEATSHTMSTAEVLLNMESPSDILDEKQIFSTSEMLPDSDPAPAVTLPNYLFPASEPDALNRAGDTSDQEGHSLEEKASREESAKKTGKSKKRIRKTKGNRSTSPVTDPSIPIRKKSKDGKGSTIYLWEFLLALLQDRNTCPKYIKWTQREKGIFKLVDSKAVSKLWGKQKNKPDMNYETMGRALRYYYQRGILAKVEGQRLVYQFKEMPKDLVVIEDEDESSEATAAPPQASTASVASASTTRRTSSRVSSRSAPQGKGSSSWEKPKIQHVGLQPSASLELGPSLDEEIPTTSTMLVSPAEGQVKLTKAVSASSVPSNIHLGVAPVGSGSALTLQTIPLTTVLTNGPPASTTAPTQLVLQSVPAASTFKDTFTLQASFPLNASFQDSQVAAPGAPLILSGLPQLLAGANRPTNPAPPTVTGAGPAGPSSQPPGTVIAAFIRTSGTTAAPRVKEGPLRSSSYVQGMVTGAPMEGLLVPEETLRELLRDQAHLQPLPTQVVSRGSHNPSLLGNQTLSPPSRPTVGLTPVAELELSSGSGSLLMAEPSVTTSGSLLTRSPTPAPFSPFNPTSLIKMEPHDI
Sequence of ETV1 (P50549 whole entry): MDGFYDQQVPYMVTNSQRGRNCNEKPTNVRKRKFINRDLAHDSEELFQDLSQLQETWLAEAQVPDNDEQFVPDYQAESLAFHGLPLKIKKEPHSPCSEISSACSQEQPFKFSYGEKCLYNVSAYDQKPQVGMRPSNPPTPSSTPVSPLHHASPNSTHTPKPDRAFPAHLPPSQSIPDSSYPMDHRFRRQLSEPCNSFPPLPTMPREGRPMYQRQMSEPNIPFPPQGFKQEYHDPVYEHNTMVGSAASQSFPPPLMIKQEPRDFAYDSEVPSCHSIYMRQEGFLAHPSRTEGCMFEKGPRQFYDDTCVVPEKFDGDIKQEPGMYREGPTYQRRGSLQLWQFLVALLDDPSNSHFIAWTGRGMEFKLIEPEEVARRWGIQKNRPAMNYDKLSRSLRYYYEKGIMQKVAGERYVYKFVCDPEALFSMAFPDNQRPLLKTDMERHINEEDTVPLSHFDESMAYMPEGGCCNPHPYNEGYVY
Sequence of HSF1 (Q00613 whole entry): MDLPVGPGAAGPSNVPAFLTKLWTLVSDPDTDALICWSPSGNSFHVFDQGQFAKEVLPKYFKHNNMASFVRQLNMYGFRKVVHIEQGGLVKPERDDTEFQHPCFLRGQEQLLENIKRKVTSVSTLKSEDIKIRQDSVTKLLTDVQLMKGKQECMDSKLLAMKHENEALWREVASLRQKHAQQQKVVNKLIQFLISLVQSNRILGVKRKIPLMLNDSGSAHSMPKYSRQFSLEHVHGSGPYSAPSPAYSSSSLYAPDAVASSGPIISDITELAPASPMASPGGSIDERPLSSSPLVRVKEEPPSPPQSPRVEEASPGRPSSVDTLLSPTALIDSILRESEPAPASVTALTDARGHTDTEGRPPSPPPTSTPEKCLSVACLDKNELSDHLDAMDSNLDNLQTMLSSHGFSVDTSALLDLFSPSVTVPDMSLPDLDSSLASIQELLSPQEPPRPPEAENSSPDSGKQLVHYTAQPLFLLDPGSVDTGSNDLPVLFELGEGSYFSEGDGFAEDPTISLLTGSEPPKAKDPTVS
Sequence of ETV5 (P41161 whole entry): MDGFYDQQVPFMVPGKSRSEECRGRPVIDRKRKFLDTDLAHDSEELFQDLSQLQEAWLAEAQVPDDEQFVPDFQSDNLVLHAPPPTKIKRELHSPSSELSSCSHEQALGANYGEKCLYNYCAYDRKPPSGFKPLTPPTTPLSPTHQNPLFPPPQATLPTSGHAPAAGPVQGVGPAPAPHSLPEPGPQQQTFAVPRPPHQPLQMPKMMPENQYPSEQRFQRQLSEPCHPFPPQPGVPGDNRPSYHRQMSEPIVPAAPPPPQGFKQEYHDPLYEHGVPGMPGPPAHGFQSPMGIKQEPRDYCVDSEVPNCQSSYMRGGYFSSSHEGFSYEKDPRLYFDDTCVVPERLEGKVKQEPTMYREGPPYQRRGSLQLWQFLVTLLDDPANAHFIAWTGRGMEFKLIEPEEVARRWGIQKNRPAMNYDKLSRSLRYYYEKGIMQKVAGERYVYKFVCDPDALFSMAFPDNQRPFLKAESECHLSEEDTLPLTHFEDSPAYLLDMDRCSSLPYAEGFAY

Consider TCCTGT, for which the binding signal with FEV was 1.85 fold enrichment (6-mer frequency, TF over GST control); in the assay with ETV5, 2.04 fold enrichment (6-mer frequency, TF over GST control); with HSF1, 1.14 fold enrichment (6-mer frequency, TF over GST control); with SPIC, 1.87 fold enrichment (6-mer frequency, TF over GST control); in the assay with ELF4, 1.65 fold enrichment (6-mer frequency, TF over GST control); with ELK4 it was 1.56 fold enrichment (6-mer frequency, TF over GST control). Moreover, the binding signal in the assay with ETV2 is 1.71 fold enrichment (6-mer frequency, TF over GST control); with ELF3, 1.78 fold enrichment (6-mer frequency, TF over GST control); in the assay with CRX, 1.16 fold enrichment (6-mer frequency, TF over GST control); in the assay with ETV1 it was 1.89 fold enrichment (6-mer frequency, TF over GST control); with ERF, 1.6 fold enrichment (6-mer frequency, TF over GST control); with ETV3L it was 1.88 fold enrichment (6-mer frequency, TF over GST control). The binding signal with ETS2 was 1.84 fold enrichment (6-mer frequency, TF over GST control); in the assay with SPDEF it was 2.32 fold enrichment (6-mer frequency, TF over GST control); with ETV7, 1.89 fold enrichment (6-mer frequency, TF over GST control); in the assay with ELF5, 2.35 fold enrichment (6-mer frequency, TF over GST control); with ETV3, 1.89 fold enrichment (6-mer frequency, TF over GST control); with ETV6, 1.84 fold enrichment (6-mer frequency, TF over GST control).

The values are drawn from PMC7862700, “An all-to-all approach to the identification of sequence-specific readers for epigenetic DNA modifications on cytosine”.
